{
  "source": "PubChem BioAssay AID2685",
  "about": "(National Center for Advancing Translational Sciences (NCATS), 2010)",
  "note": "Screen size: about 320,000 compounds; about 2,100 (0.66%) were called active. Inconclusive results (about 53%) are left out. The call rests on the fitted dose curve; in most records, active means well fitted inhibition curve with a large enough effect in the signal ratio, with a control signal flat (not every such curve was filed as active); inconclusive means small, poorly fitted or top-dose-only effect, or effect the other way, or a change in a side signal; inactive means flat fitted curve, though single readings scatter; the % refers to the signal ratio. Many of the other results were omitted from the sample, so actives are more common in it than they were. Potency means the concentration at half of the fitted maximal effect.",
  "data": [
    {"assay": "qHTS Assay for Lipid Storage Modulators in Drosophila S3 Cells;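 on cell number change: cells counted by Cell Tracker Red CMTPX staining in the red channel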; on lipid storage change, negative = inhibition: on the % scale 0 is the no-effect control and ±100 the full control effect", "details": "BODIPY lipid droplet fluorescence, 18-24 h, cells fed with added oleic acid; cell number change: measured here: cell count max response; series mostly up to 46.1 µM; lipid storage change, negative = inhibition: at the top concentration", "source_text": "NIH Molecular Libraries Probe Production Centers Network [MLPCN] NIH Chemical Genomics Center [NCGC] MLPCN Grant: 1 R03 MH085686-01 Assay Submitter (PI): Beller, Mathias; Max-Planck-Institut fur Biophysikalische Chemie NCGC Assay Overview: Storing lipids as a reservoir for energy or the anabolism of elementary metabolites is a common feature of probably all cells and is conserved from bacteria to humans. The universal cellular lipid storage organelle is the so-called lipid storage droplet (LD). Although ubiquitous, LDs share a simple structure composed of a hydrophobic core that harbors the storage lipids, which is shielded by a droplet-specific phospholipid monolayer to which proteins are attached. The current model of LD biogenesis involves an incorporation of the lipid core into the membrane leaflets of the endoplasmic reticulum (ER) followed by a subsequent budding-like maturation of a LD, which ultimately pinches off. Once released, LD volume can increase by localized lipogenesis or fusion of existing droplet. Storage lipids are re-mobilized enzymatically by lipase activity. Lipase regulation in the adipocyte is heavily studied and involves multiple components including catecholamine signaling, the LD-associated proteins Perilipin and comparative gene identification (CGI-58) and at least two lipases named hormone sensitive lipase (HSL) and adipocyte triglyceride lipase (ATGL). LD regulation outside of the adipocyte is poorly understood and only few components are known. However, there is an urgent need to learn more about ectopic fat depots as mislocalized storage of lipids, for example in the liver or muscle, is an eminent health problem associated with insulin resistance or the metabolic syndrome. We developed a laser-scanning cytometer assay to enable 1,536-well screening and combined the results of the small molecules screen with an RNAi database based on lipid storage.\nTriacsin C (Sigma-Aldrich T-4540), an inhibitor of long-chain fatty acyl CoA synthetase that blocks synthesis of triglycerides, was used as a positive control for lipid under-storage. A total of 23 nL of compound solution of different concentrations were transferred to the assay plates using a Kalypsys pin tool equipped with a 1,536-pin array containing 10-nL slotted pins (FP1S10, 0.457-mm diameter, 50.8 mm long; V&P Scientific). One microliter of oleic acid (400 uM) was added, and the plate was lidded with stainless steel rubber gasket lined lids containing pinholes. […] Fluorescence was detected by excitation of the fluorophores with a 488-nm laser on an Acumen Explorer (TTP Lab Tech). The total intensity in channel 2 (500-530 nm) reflected lipid droplet accumulation. Cells were detected using channel 3 (575-640 nm) with 5-um width and 100-um depth filters. The ratio of the number of objects in PMT channel 2 over the number of objects in PMT channel 3 was also calculated. Percent activity was computed relative to an internal control (100% inhibited lipid droplet deposition due to the presence of 20 uM Triacsin C), which was added to 32 wells/plate.", "units": {"cell number change": "%"}, "values": [
      {"smiles": "Cc1cccc(Nc2nc(N)nc(CN3CCN(c4ccc(F)cc4)CC3)n2)c1", "lipid storage change, negative = inhibition": "13.2% (inactive)", "cell number change": -18.7},
      {"smiles": "Cc1nn(Cc2ccc(Cl)cc2)c(C)c1NC(=O)C1CC=CCC1C(=O)O", "note": "(configuration not stated)", "lipid storage change, negative = inhibition": "-8.85% (inactive)", "cell number change": 2.56},
      {"smiles": "CC(C)(C)OC(=O)CN1C(=O)S/C(=C\\c2ccc(-c3cccc(C(=O)O)c3)o2)C1=O", "lipid storage change, negative = inhibition": "-14.2% (inactive)", "cell number change": 2.36},
      {"smiles": "O=C(NCc1ccccc1F)c1ccc(S(=O)(=O)N2CCCCCC2)cc1", "Potency": "18.4 µM (active)", "cell number change": 11.4},
      {"smiles": "COc1cc(S(=O)(=O)NCc2ccncc2)c(OC)cc1Br", "Potency": "23.1 µM (active)", "cell number change": 3.68},
      {"smiles": "CCc1ccc(C(=O)/C=C/c2ccc([N+](=O)[O-])o2)cc1", "Potency": "1.3 µM (active)", "cell number change": -21.1},
      {"smiles": "COc1ccccc1NC(=O)Cc1cccc2ccccc12", "lipid storage change, negative = inhibition": "-19.7% (inactive)", "cell number change": -14.6},
      {"smiles": "COC(=O)[C@@]12CCCCN1[C@H](c1ccc(SC3CCCCC3)cc1)[C@H]1C(=O)N(C)C(=O)[C@H]12", "lipid storage change, negative = inhibition": "11.4% (inactive)"},
      {"smiles": "COc1ccc(Br)cc1S(=O)(=O)NCCCN1CCOCC1", "lipid storage change, negative = inhibition": "12.5% (inactive)"},
      {"smiles": "Cc1ccccc1S(=O)Cc1ccc(C(=O)NCCCN2CCCCC2)o1", "note": "(configuration not stated)", "Potency": "4.11 µM (active)", "cell number change": -18.3},
      {"smiles": "Cc1cc(C)cc(NC(=O)Cc2ccc(-n3cccc3)cc2)c1", "lipid storage change, negative = inhibition": "12.5% (inactive)", "cell number change": -7.37},
      {"smiles": "COc1ccc(Cl)cc1NC(=O)C(C)OC(=O)C1=NNC(=O)CC1", "note": "(configuration not stated)", "lipid storage change, negative = inhibition": "13.5% (inactive)", "cell number change": -0.986},
      {"smiles": "CC(C)c1ccc(/C=C2\\SC(=O)N(CC(=O)NC3CCS(=O)(=O)C3)C2=O)cc1", "note": "(configuration not stated)", "Potency": "2.59 µM (active)", "cell number change": -27.6},
      {"smiles": "Cc1ccc(S(=O)(=O)N2CCC(C(=O)OCC(=O)N3CCc4ccccc43)CC2)cc1", "Potency": "7.31 µM (active)", "cell number change": -18.3},
      {"smiles": "Cc1cccc(Cn2c(N(C)CCO)nc3c2c(=O)[nH]c(=O)n3C)c1", "lipid storage change, negative = inhibition": "7.8% (inactive)", "cell number change": 28.6},
      {"smiles": "CS(=O)(=O)c1ccc2nc(NC(=O)Nc3cccc(Cl)c3)sc2c1", "Potency": "16.4 µM (active)", "cell number change": 10.2},
      {"smiles": "O=C(CCC1COc2ccccc2O1)NCC1COc2ccccc2O1", "note": "(configuration not stated)", "lipid storage change, negative = inhibition": "10.9% (inactive)", "cell number change": 8.2},
      {"smiles": "COc1cc(CO)cc(Br)c1OCc1cccnc1", "lipid storage change, negative = inhibition": "17.8% (inactive)", "cell number change": -5.87},
      {"smiles": "COC(=O)C(NC(=O)c1ccccc1C)(Nc1ncc(S(=O)(=O)c2ccc([N+](=O)[O-])cc2)s1)C(F)(F)F", "note": "(configuration not stated)", "lipid storage change, negative = inhibition": "-0.188% (inactive)", "cell number change": -2.46},
      {"smiles": "Cc1ccc2c(n1)CC(C)(C)C/C2=N\\O", "outcome": "inactive", "cell number change": 3.94},
      {"smiles": "CC1=Nc2ccccc2N=C(NC(=O)CSC(=S)N2CCCCC2)C1c1ccccc1", "note": "(configuration not stated)", "lipid storage change, negative = inhibition": "4.9% (inactive)", "cell number change": 11.1},
      {"smiles": "Cc1ccc(N/C(N)=N/c2nc3c(c(=O)[nH]2)CCCC3)c(C)c1", "lipid storage change, negative = inhibition": "-16.9% (inactive)", "cell number change": 25.1},
      {"smiles": "Cc1n[nH]c(C)c1S(=O)(=O)N1CCc2ccccc21", "outcome": "inactive", "cell number change": -2.98},
      {"smiles": "COc1cccc(NS(=O)(=O)c2ccc3c(c2)CCN3C(C)=O)c1", "Potency": "1.64 µM (active)", "cell number change": -8.33},
      {"smiles": "CN(C)c1ccc(C(=O)N2CCCC(CCC(=O)N3CCN(c4ccccn4)CC3)C2)cc1", "note": "(configuration not stated)", "lipid storage change, negative = inhibition": "-21.3% (inactive)", "cell number change": -25.3},
      {"smiles": "CC(=O)c1cccc(NC(=O)/C=C/c2ccc([N+](=O)[O-])s2)c1", "lipid storage change, negative = inhibition": "-0.322% (inactive)", "cell number change": -6.6},
      {"smiles": "CC(=O)Nc1ccc(C(=O)OC2CCOC2=O)cc1", "note": "(configuration not stated)", "lipid storage change, negative = inhibition": "-5.88% (inactive)", "cell number change": 3.14},
      {"smiles": "O=C(CC(NC(=O)c1ccccc1Cl)c1ccccc1)NCCc1ccc(Cl)cc1", "note": "(configuration not stated)", "lipid storage change, negative = inhibition": "5.66% (inactive)", "cell number change": 10.1},
      {"smiles": "c1ccc(OCc2nc3c4c(ncn3n2)-c2ccccc2CC42CCCC2)cc1", "lipid storage change, negative = inhibition": "-9.37% (inactive)", "cell number change": -10.9},
      {"smiles": "CCc1nc2scc(-c3cccs3)c2c(=O)o1", "lipid storage change, negative = inhibition": "6.47% (inactive)", "cell number change": 9.87},
      {"smiles": "Cc1cccc(N2CC(C(=O)Nc3ccccc3N3CCCC3)CC2=O)c1C", "note": "(configuration not stated)", "lipid storage change, negative = inhibition": "29.9% (inactive)"},
      {"smiles": "CC(NC(=O)NC(N)=O)(C(F)(F)F)C(F)(F)F", "lipid storage change, negative = inhibition": "-6.44% (inactive)", "cell number change": 2.2},
      {"smiles": "Cc1ncoc1C(=O)Nc1ncc([N+](=O)[O-])s1", "lipid storage change, negative = inhibition": "-4.91% (inactive)", "cell number change": -6.04},
      {"smiles": "O=C(/C=C/c1cccc(Cl)c1)NCCc1ccccc1", "lipid storage change, negative = inhibition": "8.05% (inactive)", "cell number change": 4.34},
      {"smiles": "O=C(CSc1nnc(NC(=O)c2ccccc2)s1)NC1CCCC1", "outcome": "inactive", "cell number change": -5.42},
      {"smiles": "COc1cc(C(=O)Nc2ccccc2N2CCOCC2)ccc1OCC(=O)N1CCOCC1", "lipid storage change, negative = inhibition": "-20.4% (inactive)"},
      {"smiles": "CCCCN1C[C@H](Cc2ccccc2)[C@@H](CC(=O)NCc2ccc(OC)cc2)C1=O", "lipid storage change, negative = inhibition": "-12.4% (inactive)", "cell number change": 2.91},
      {"smiles": "O=C(NC1CCSC1=O)c1ccc(Cl)cc1", "note": "(configuration not stated)", "lipid storage change, negative = inhibition": "-0.574% (inactive)", "cell number change": 12},
      {"smiles": "CC(=O)NCc1cc(-c2ccc(Cl)cc2)no1", "cell number change": -2.06, "lipid storage change, negative = inhibition": "0.337% [at 9.22 µM] (inactive)"},
      {"smiles": "O=C(Nc1ccccc1)c1ccc(CN2CCc3ccccc3C2)cc1", "lipid storage change, negative = inhibition": "-0.669% (inactive)", "cell number change": 7.26},
      {"smiles": "COc1ccc2c(c1)c(C(=O)N/N=C/c1ccc(Br)cc1)c(C)n2C", "lipid storage change, negative = inhibition": "23% (inactive)", "cell number change": 12},
      {"smiles": "O=C1N=C2N(CCN3CCCCC3)c3ccccc3N2/C1=C\\c1ccc([N+](=O)[O-])o1", "lipid storage change, negative = inhibition": "-28.5% (inactive)", "cell number change": 2.09},
      {"smiles": "Cc1cc(S(=O)(=O)NCc2ccccc2)ccc1OCC(=O)NCc1ccncc1", "lipid storage change, negative = inhibition": "6.29% (inactive)", "cell number change": 13.5},
      {"smiles": "O=C(NCCN1C(=O)S/C(=C\\c2ccc(Cl)cc2Cl)C1=O)C1=COCCO1", "Potency": "20.6 µM (active)"},
      {"smiles": "CC(C)N1CC2=C(OC(N)=C(C#N)C2c2cccnc2)/C(=C/c2cccnc2)C1", "note": "(configuration not stated)", "lipid storage change, negative = inhibition": "11.8% (inactive)", "cell number change": -0.305},
      {"smiles": "COc1ccccc1N(CC(=O)Nc1ccc(Cc2ccncc2)cc1)S(=O)(=O)c1ccccc1", "Potency": "7.31 µM (active)", "cell number change": 27.6}
    ]}
  ]
}
